The results in this text go back to paper PMC4336329 (PLoS ONE, 2015).

Hit rate of the full screen: of about 310,000 compounds, about 14,000 (4.5%) showed an effect of 50% or more. The effect is printed as a negative number. The list comes from a sample in which strong results are over-represented; it also holds similar structures and randomly drawn compounds.
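Also: peak tail current of the secondary pulse compared with the same well before compound.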

For this experiment, the target named is human ether-à-go-go-related gene (hERG) potassium channel (human, UniProt Q12809). Put plainly: primary screen, population patch clamp on CHO cells stably expressing hERG; higher = less effect of the substance.
human ether-à-go-go-related gene (hERG) potassium channel, sequence (Q12809 whole entry, looked up): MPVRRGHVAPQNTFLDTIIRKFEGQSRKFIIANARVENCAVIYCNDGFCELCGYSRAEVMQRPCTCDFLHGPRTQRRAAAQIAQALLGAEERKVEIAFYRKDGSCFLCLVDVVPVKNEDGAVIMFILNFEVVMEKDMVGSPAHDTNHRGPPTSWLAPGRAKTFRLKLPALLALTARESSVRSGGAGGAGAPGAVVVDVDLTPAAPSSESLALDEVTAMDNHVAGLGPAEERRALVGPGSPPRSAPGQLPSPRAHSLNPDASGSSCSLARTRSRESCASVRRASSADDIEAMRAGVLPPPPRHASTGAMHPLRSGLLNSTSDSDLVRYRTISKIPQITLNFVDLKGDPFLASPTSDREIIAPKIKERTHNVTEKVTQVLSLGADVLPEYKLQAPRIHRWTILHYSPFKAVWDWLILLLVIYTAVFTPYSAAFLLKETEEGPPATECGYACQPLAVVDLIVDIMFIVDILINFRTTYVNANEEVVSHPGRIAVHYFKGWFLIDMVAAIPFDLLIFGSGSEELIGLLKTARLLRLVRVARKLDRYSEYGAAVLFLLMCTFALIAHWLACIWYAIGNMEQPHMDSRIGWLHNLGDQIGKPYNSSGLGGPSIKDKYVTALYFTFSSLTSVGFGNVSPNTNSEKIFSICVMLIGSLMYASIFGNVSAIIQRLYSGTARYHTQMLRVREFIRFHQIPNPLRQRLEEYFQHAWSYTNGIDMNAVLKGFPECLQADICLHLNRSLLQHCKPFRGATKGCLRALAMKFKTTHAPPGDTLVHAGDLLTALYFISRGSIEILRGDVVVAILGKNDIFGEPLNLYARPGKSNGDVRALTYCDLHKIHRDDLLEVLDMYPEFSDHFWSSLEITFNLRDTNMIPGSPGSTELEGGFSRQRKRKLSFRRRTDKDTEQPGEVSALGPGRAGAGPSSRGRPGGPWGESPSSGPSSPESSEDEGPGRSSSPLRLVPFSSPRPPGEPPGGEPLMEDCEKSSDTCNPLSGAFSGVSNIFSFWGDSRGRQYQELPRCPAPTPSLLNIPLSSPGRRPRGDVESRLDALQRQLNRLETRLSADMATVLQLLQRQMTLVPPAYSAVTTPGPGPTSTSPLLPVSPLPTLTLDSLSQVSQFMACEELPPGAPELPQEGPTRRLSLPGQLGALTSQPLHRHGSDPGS
Turning to `Clc1ccc(Nc2c3c(nc4ncnn24)CCC3)cc1`, the “hERG current change (%, negative = inhibition) at 10uM” value is on record as 8.29%.
Turning to `O=c1c2ccccc2nc2c3ccccc3c(NCc3ccccn3)nn12`, the “hERG current change (%, negative = inhibition) at 10uM” value was -13.5%.
For `CCCN(Cc1ccco1)S(=O)(=O)c1ccc(OC)c(OC)c1`, the “hERG current change (%, negative = inhibition) at 10uM” value is 0.00658%.
In the case of `CNC(=S)SCCOc1ccccc1`, the “hERG current change (%, negative = inhibition) at 10uM” value is -4.52%.
Under `COC(=O)NNC(=O)C1CCC(C)CC1` (stereo not drawn) stands -27.2%; under `O=C(CN1CCN(Cc2ccccc2)CC1)Nc1ccc(F)c(F)c1.O=C(O)C(=O)O`, -57.1%.
In the case of `COc1cccc(-c2csc(/C(C#N)=C/Nc3cc4oc5ccccc5c4cc3OC)n2)c1`, the “hERG current change (%, negative = inhibition) at 10uM” value is listed as 12.8%.
Take `CCOC(=O)C1(Cc2cccc(F)c2)CCN(Cc2ccon2)CC1`: the “hERG current change (%, negative = inhibition) at 10uM” value stood at 3.48%.
For `COc1ccccc1CNC(=O)CSc1ccc(Br)cc1` the value was -3.01%; for `O=C(CCN1C(=O)c2ccncc2C1=O)NCc1ccc(Cl)cc1`, -51.9%.
Consider `COC(=O)C1(C)NC(c2ccco2)C2C(=O)N(c3ccc(C)cc3)C(=O)C21` (stereo not drawn), for which the “hERG current change (%, negative = inhibition) at 10uM” value was -22.5%.
Under `CCOC(=O)c1ccc(NC(=O)c2cc(C)nn2-c2ccccc2)cc1` stands -7.01%.
Take `CN(C)/C=C/C(=O)c1ccn(S(=O)(=O)c2ccccc2)c1`: the “hERG current change (%, negative = inhibition) at 10uM” value was 23.6%.
Under `O=S(=O)(O)c1nc2ccccc2n1Cc1ccccc1` stands -10.5%.
`Cc1ccc(Cn2c(=O)c3ccccc3n3c(CCC(=O)NCCN4CCOCC4)nnc23)cc1`: the “hERG current change (%, negative = inhibition) at 10uM” value was found to be -19.5%.
For `COc1ccc(NC(=O)CCCn2c(=O)c3sccc3n(Cc3ccc(C)cc3)c2=O)cc1` the value was -5.72%; for `CC(C)CC(=O)NC(=S)Nc1ccccc1C(=O)Nc1ccccc1`, 8.01%.
For `COc1ccc(CSc2nc(N3CCOCC3)c3c(c2C#N)CC(C)(C)OC3)cc1` the value was -14.5%; for `Cc1c2ccccc2nc2ccccc12`, -1.84%.
In the case of `COc1ccc(C(=O)NC(=S)Nc2cccnc2)cc1[N+](=O)[O-]`, the “hERG current change (%, negative = inhibition) at 10uM” value was found to be 4.69%.
Under `O=C(NCc1ccccc1)C1CCCN(S(=O)(=O)c2cccc3nonc23)C1` (stereo not drawn) stands 9.65%; under `CCOC(=O)C1CCN(Cc2nc(-c3ccc(OC)c(OC)c3)no2)CC1`, 2.83%.
Under `Cc1ccc(/C=N/NC(=O)c2ccco2)s1` stands -2.98%.
In the case of `COc1cc(/C=C2\SC(=S)N(CCC(=O)Nc3ccc(O)cc3)C2=O)cc(OC)c1OC`, the “hERG current change (%, negative = inhibition) at 10uM” value was determined as 11.9%.
For `CN(C)c1ccc(N2C(=NC(=O)COc3ccccc3)SC3CS(=O)(=O)CC32)cc1` (stereo not drawn) the value was 23.7%; for `Cc1cc(C(=O)CSc2ncccn2)c(C)n1-c1cccc(F)c1`, -5.48%; for `COc1ccccc1N1CCN(C(=O)c2c(-c3ccccc3Cl)noc2C)CC1`, -51.2%.
For `COc1ccc(Nc2cc(C)c3ccc(O)cc3n2)cc1` the value was -58.4%; for `O=C(/C=C/c1ccccc1)N1CCN(c2ccc([N+](=O)[O-])c(N3CCOCC3)c2)CC1`, -54.3%.
For `CCOCCCNC(=O)c1cc(C)nn1-c1ccccc1` the value was 11%; for `S=C(Nc1ccccc1Cl)N(Cc1cccnc1)Cc1ccco1`, -4.94%.
With `CCn1c(CNC(=O)COc2ccc(C(C)C)cc2)nnc1SCC(=O)Nc1ccccc1F`, the “hERG current change (%, negative = inhibition) at 10uM” value was -60.1%.
For `O=C(CSc1ccccc1)N1CCN(S(=O)(=O)c2ccccc2F)CC1` the value was -23.9%; for `COc1ccc(OC)c(NC(=O)CN2CCC(NC(=O)c3ccccc3C)CC2)c1`, -12.3%.
Take `Cc1ccc(CS(=O)Cc2ccc(C(=O)NC3CCCCCC3)o2)cc1` (stereo not drawn): the “hERG current change (%, negative = inhibition) at 10uM” value was 8.98%.
On to `COc1ccc(C(CC(=O)Nc2cc(OC)cc(OC)c2)n2cccc2)cc1` (stereo not drawn), for which the “hERG current change (%, negative = inhibition) at 10uM” value is on record as 2.58%.
In the case of `O=C1OC(c2ccccc2)=C/C1=C/N1CCOCC1`, the “hERG current change (%, negative = inhibition) at 10uM” value came to 2.28%.
Consider `COc1ccc(OC)c(CN2CCN(C(=O)CCNC(=O)c3ccc(Br)cc3)CC2)c1`, for which the “hERG current change (%, negative = inhibition) at 10uM” value turned out to be -45.7%.
Under `COc1ccc(/C(N)=N/OC(=O)c2ccc(C)c([N+](=O)[O-])c2)cc1OC` stands 10.1%; under `CCN(CC)CCN(C(=O)c1ccc(N2C(=O)CCC2=O)cc1)c1nc2cc3c(cc2s1)OCCO3.Cl`, -27.6%.
For `FC(F)(F)c1cnc(N2CCC(=NOCc3ccc(Cl)cc3)CC2)c(Cl)c1` the value was 29.6%; for `CC(C)CC(C(=O)N1CCOCC1)N1Cc2ccccc2C1=O` (stereo not drawn), 29.3%.
For `CNc1nc(N(C)C)nc(N(C)C)n1` the value was -7.71%; for `O=c1cc(N2CCN(Cc3ccccc3)CC2)[nH]c(=O)n1-c1ccc(Br)cc1`, -10.7%.
As for `CCN(CC)CCCN1C(=O)c2oc3ccccc3c(=O)c2C1c1cc(OC)ccc1OC` (stereo not drawn), the “hERG current change (%, negative = inhibition) at 10uM” value is -13%.
